Measurements from PubChem BioAssay (EPA / NIEHS).
The source made the active and inactive calls. The calls were made as follows: active = hit-call score of the fitted dose curve at least 0.9, where 1 is the maximum; inactive = score below 0.9.

assay: BSK_4H_Eotaxin3: BioMAP Diversity Plus: 4H Assay for Eotaxin 3 Biomarker Activity (AID 2283000); settings: primary human endothelial cells (HUVEC); actives raise or lower the signal;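 as to outcome: CCL26 protein level quantified by ELISA in parallel with SRB cytotoxicity check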
Method in brief: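 Endothelial primary cells (human umbilical vein) exposed to compound for 24 h. ELISA detection of Eotaxin-3.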

| SMILES | outcome | AC50 |
| --- | --- | --- |
| OC(Cc1ccccc1Cl)(Cn1cncn1)C1(Cl)CC1 (stereo not drawn) | inactive | – |
| O=S(=O)(C(Cl)(Cl)Cl)C(Cl)(Cl)Cl | – | 1.47 µM (active) |
| Cc1cc(Cl)ccc1OC(C)C(=O)O (stereo not drawn) | inactive | – |
| O=C(Cc1ccccc1)OCCc1ccccc1 | inactive | – |
| CCOP(=S)(OCC)OP(=S)(OCC)OCC | – | 35.6 µM (active) |
| O=[N+]([O-])c1ccc(Nc2ccccc2)cc1 | inactive | – |
| C[C@]12CC[C@@H](O)C[C@@H]1CC[C@@H]1[C@@H]2CC[C@]2(C)C(=O)CC[C@@H]12 | inactive | – |
| Oc1cccc(-c2ccccc2)c1 | – | 20 µM (active) |
| NC(=O)CCl | inactive | – |
| O=c1oc2ccccc2c(O)c1C(CC(O)c1ccc(-c2ccc(Br)cc2)cc1)c1ccccc1 (stereo not drawn) | – | 16.9 µM (active) |
| C#CCOC(=O)/C=C(C)/C=C/CC(C)CCCC(C)C (stereo not drawn) | – | 20 µM (active) |
| CCCCCCCCCCCCN(C)C | inactive | – |
| CCOC(=O)CCN(SN(C)C(=O)Oc1cccc2c1OC(C)(C)C2)C(C)C | – | 28.8 µM (active) |
| Cc1ccccc1OP(=O)(Oc1ccccc1C)Oc1ccccc1C | – | 9.39 µM (active) |
| O=S(=O)(c1ccc(Cl)cc1)c1cc(Cl)c(Cl)cc1Cl | inactive | – |
| N#CCCC(Br)(C#N)CBr (stereo not drawn) | – | 8.6 µM (active) |
| CCOC(=O)CC(=O)CCl | – | 20 µM (active) |
| O=C1C=CC(=O)c2ccccc21 | – | 2.17 µM (active) |
| CC(C)(COCC1CO1)COCC1CO1 (stereo not drawn) | inactive | – |

| SMILES | outcome | AC50 |
| --- | --- | --- |
| Oc1ccc(Cc2ccc(O)cc2)cc1 | inactive | – |
| CC(C=O)Cc1ccc2c(c1)OCO2 (stereo not drawn) | inactive | – |
| Nc1c(Oc2ccccc2)cc(O)c2c1C(=O)c1ccccc1C2=O | – | 10 µM (active) |
| CC(C)(C)c1cc([N+](=O)[O-])cc(C(C)(C)C)c1O | – | 0.016 µM (active) |
| Oc1c(Cl)cc(Cl)cc1Cl | inactive | – |
| [Cl][Sn]([c]1ccccc1)([c]1ccccc1)[c]1ccccc1 | – | 0.0985 µM (active) |
| CC1(C)[C@H](C(=O)O[C@H](C#N)c2cccc(Oc3ccccc3)c2)[C@@H]1/C=C(\Cl)C(F)(F)F | inactive | – |
| Cc1ccc(OP(=O)(Oc2ccc(C)cc2C)Oc2ccc(C)cc2C)c(C)c1 | inactive | – |
| O=[N+]([O-])c1cccc2ccccc12 | inactive | – |
| Cc1ccc2nc3sc(=O)sc3nc2c1 | – | 5.95 µM (active) |
| c1ccc(-c2cccc(-c3ccccc3)c2)cc1 | – | 20 µM (active) |
| CCC(C)(C#N)N=NC(C)(C#N)CC (stereo not drawn) | inactive | – |
| CCN(CC)C(=O)C(Cl)=C(C)OP(=O)(OC)OC | inactive | – |
| CCOP(=O)(OCC)OC(=CCl)c1ccc(Cl)cc1Cl | – | 30.9 µM (active) |
| Cc1cccc(OP(=O)(Oc2cccc(C)c2)Oc2cccc(C)c2)c1 | inactive | – |
| OCCCCO | inactive | – |
| Cc1ccccc1OP(=O)(Oc1ccccc1)Oc1ccccc1 | – | 28.7 µM (active) |
| COCC(=O)N(c1c(C)cccc1C)[C@H](C)C(=O)OC | inactive | – |
| CCCCOC(=O)COC(=O)c1ccccc1C(=O)OCCCC | inactive | – |
